# Assay results published in the supplement of paper PMC10849652.
# Of roughly 7,900 targets only a part is listed; those with a hit were picked by preference. About 0.6% of all pairs of compound and target were hits.
# Compound: CS(=O)(=O)CCNCc1ccc(-c2ccc3ncnc(Nc4ccc(OCc5cccc(F)c5)c(Cl)c4)c3c2)o1 [lapatinib]
# Assay: log2 fold change, soluble protein after heating vs DMSO (PISA); higher = thermal stabilisation; K562 cells, 10 uM, 30 min; active = over 0.2 and 3.5 SD of the protein, either way, in both replicates (recomputed)
# Method in brief: (§1)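 K562 cells at 2×10^6 cells/mL were exposed to 10 μM compound for 30 min, then aliquots were heated for 3 min across 48°C-58°C, pooled, and extracted in PBS containing 0.5% NP-40 at 4°C. The supernatant after 21,000xg for 90 min was taken as soluble protein and measured by TMTpro 16plex LC-MS/MS with channel sums equalised. Thermal stability is reported relative to control samples, with values from duplicates. Fold changes are given on a log2 scale.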
# Chain of UniProt P08243 (P08243 whole entry, looked up): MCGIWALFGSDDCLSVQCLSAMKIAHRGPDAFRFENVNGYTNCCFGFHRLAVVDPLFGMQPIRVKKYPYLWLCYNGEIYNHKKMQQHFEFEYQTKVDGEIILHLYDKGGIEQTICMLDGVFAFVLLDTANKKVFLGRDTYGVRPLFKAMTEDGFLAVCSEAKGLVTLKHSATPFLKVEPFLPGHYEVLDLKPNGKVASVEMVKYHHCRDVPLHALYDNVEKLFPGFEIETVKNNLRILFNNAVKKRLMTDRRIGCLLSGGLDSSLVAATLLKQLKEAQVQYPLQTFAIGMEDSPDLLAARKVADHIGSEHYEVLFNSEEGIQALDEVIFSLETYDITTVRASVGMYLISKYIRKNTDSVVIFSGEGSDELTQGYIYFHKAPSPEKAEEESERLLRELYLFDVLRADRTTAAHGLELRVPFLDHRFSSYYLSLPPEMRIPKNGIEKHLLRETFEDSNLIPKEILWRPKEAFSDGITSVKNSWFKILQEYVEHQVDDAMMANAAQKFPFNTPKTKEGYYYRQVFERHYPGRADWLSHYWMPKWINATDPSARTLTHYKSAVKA
# Chain of UniProt Q9Y6E2 (Q9Y6E2 whole entry, looked up): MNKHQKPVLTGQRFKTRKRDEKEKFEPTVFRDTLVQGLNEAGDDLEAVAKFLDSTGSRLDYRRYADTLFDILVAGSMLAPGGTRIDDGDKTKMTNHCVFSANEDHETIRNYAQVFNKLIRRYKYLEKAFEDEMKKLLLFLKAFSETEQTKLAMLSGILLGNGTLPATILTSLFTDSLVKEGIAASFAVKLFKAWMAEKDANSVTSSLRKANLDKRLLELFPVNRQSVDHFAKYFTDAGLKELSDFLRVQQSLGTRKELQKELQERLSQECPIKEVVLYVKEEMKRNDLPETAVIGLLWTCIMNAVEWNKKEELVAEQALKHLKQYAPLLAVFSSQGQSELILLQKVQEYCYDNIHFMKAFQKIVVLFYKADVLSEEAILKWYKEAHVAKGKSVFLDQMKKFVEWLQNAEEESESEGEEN
# Chain of UniProt Q9NRZ7 (Q9NRZ7 whole entry, looked up): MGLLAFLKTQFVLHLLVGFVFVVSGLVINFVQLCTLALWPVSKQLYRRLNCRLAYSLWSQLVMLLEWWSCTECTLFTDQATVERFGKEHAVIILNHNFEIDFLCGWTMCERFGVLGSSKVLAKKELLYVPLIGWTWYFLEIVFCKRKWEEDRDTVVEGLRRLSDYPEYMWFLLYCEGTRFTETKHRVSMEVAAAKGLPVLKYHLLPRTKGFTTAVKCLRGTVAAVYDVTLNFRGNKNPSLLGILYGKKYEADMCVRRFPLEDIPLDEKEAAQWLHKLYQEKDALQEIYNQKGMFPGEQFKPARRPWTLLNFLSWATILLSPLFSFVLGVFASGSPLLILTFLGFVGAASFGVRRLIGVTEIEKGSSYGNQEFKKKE
# Chain of UniProt Q5JTZ9 (Q5JTZ9 whole entry, looked up): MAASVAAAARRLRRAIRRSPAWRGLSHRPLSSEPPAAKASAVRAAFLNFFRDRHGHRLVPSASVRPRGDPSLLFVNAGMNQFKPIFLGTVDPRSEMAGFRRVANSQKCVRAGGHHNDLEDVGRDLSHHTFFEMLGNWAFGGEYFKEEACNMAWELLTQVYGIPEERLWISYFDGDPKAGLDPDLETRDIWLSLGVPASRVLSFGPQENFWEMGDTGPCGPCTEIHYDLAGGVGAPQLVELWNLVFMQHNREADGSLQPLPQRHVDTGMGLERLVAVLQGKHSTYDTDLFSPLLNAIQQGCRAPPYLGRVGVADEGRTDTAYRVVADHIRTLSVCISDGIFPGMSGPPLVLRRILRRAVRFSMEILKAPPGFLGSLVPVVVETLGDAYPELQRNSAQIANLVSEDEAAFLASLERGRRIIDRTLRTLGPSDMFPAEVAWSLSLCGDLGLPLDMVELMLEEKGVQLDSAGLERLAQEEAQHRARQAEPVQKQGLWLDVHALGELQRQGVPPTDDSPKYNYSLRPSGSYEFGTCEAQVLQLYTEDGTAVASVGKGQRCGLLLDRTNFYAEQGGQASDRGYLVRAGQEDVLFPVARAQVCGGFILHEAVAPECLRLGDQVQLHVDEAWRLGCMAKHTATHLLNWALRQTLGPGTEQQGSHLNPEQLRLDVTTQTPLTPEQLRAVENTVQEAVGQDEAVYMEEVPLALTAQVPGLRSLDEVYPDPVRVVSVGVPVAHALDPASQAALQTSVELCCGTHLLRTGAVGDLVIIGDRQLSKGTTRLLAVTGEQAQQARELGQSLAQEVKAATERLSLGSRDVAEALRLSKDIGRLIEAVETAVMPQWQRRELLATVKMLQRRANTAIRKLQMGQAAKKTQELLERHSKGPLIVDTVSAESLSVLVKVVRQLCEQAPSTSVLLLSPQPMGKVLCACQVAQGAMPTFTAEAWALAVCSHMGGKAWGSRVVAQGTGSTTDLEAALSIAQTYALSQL
# Chain of UniProt O00116 (O00116 whole entry, looked up): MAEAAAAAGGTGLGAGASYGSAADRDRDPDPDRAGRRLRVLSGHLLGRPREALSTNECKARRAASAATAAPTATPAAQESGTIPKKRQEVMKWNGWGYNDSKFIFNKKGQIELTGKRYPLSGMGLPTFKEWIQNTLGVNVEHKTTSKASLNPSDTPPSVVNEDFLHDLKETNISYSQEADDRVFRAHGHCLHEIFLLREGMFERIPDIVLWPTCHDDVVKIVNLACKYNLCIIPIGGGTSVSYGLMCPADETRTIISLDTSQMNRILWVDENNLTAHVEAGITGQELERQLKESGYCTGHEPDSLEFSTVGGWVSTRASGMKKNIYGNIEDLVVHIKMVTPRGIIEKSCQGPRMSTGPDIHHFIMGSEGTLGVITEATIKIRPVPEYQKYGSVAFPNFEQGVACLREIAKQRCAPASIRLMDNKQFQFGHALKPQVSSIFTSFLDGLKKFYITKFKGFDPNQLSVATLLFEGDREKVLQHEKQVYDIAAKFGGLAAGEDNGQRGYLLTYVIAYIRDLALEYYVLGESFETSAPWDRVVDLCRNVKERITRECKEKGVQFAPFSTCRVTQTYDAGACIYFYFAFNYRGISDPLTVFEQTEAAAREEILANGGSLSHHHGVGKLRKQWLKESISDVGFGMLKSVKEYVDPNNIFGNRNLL
# Chain of UniProt Q9UBL3 (Q9UBL3 whole entry, looked up): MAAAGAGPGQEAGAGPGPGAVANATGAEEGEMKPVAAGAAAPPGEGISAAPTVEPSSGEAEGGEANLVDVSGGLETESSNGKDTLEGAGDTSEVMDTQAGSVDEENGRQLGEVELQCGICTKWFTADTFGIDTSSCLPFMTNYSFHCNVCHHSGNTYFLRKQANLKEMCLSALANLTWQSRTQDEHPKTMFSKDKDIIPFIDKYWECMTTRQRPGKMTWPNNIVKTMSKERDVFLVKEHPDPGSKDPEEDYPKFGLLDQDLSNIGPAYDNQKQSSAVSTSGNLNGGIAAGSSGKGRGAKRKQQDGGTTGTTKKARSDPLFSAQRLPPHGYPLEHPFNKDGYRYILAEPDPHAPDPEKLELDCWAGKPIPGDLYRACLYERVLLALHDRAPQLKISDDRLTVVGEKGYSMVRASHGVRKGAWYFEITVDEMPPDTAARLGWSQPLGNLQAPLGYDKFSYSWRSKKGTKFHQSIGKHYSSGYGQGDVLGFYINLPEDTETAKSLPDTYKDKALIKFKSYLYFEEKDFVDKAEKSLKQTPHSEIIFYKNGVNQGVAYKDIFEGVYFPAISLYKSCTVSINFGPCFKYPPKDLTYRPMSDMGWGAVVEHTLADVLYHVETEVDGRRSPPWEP
# Chain of UniProt O00244 (O00244 whole entry, looked up): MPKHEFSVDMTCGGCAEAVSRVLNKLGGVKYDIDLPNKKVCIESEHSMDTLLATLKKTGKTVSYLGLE
# Chain of UniProt Q7L1Q6 (Q7L1Q6 whole entry, looked up): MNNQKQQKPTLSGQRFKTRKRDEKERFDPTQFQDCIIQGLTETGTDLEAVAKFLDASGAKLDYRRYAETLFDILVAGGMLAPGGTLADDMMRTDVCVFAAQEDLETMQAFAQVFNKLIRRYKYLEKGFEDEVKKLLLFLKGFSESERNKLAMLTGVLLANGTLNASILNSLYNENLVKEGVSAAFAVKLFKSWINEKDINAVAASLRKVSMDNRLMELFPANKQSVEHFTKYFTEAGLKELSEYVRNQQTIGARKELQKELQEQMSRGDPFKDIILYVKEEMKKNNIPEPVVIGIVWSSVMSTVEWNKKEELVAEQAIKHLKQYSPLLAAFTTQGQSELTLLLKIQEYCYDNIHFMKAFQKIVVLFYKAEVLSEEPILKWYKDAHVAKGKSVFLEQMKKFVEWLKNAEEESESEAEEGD
# Chain of UniProt P02749 (P02749 whole entry, looked up): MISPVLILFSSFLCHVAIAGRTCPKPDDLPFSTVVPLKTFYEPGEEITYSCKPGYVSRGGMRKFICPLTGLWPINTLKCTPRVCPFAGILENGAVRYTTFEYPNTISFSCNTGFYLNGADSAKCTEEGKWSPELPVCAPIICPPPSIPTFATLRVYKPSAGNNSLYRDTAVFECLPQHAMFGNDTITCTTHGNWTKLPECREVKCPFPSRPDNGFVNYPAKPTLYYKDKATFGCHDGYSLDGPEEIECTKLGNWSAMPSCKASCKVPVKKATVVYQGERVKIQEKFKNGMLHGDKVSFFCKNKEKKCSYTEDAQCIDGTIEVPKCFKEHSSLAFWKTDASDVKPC
# Chain of UniProt P36405 (P36405 whole entry, looked up): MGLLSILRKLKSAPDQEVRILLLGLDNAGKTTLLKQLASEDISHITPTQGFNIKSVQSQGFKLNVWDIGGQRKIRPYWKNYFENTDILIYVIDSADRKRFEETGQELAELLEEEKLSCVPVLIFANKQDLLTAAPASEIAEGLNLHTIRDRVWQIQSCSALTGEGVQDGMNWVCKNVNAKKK
# Chain of UniProt Q10589 (Q10589 whole entry, looked up): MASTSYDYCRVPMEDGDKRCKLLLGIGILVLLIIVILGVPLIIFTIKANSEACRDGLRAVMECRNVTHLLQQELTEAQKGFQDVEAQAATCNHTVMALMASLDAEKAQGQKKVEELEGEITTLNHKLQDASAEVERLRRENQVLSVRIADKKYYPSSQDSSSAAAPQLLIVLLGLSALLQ
row,Target,log2 fold change
1,BLVRB (UniProt P30043),0.071 (inactive)
2,ARL3 (UniProt P36405),-0.03 (inactive)
3,AGRN (UniProt O00468),0.018 (inactive)
4,AARS2 (UniProt Q5JTZ9),-0.005 (inactive)
5,AP2A2 isoform 2 (UniProt O94973),0.01 (inactive)
6,ATOX1 (UniProt O00244),0.314 (inactive)
7,ATP6V0A1 isoform 3 (UniProt Q93050),0.033 (inactive)
8,ALG3 (UniProt Q92685),0.104 (inactive)
9,APOH (UniProt P02749),-0.197 (inactive)
10,ATP12A isoform 2 (UniProt P54707),-0.074 (inactive)
11,AGPS (UniProt O00116),0.018 (inactive)
12,ATP1A1 (UniProt P05023),-0.019 (inactive)
13,BZW2 (UniProt Q9Y6E2),-0.055 (inactive)
14,ACIN1 (UniProt Q9UKV3),0.034 (inactive)
15,BMP2K (UniProt Q9NSY1),0.01 (inactive)
16,AIFM2 (UniProt Q9BRQ8),0.135 (inactive)
17,ATP1B3 (UniProt P54709),-0.051 (inactive)
18,BECN1 (UniProt Q14457),0.008 (inactive)

row,Target,log2 fold change
1,ATP6V1H (UniProt Q9UI12),-0.009 (inactive)
2,ATAD3B (UniProt Q5T9A4),-0.047 (inactive)
3,ADRM1 (UniProt Q16186),0.022 (inactive)
4,BRD3 (UniProt Q15059),-0.057 (inactive)
5,ASNS (UniProt P08243),-0.017 (inactive)
6,AGPAT3 isoform 3 (UniProt Q9NRZ7),0.004 (inactive)
7,BUB1B isoform 3 (UniProt O60566),0.006 (inactive)
8,ARMC8 (UniProt Q8IUR7),0.046 (inactive)
9,BCAP29 isoform 2 (UniProt Q9UHQ4),-0.009 (inactive)
10,ATG4B isoform 2 (UniProt Q9Y4P1),-0.157 (inactive)
11,BST2 (UniProt Q10589),0.038 (inactive)
12,AKAP8 (UniProt O43823),0.014 (inactive)
13,BZW1 isoform 3 (UniProt Q7L1Q6),-0.071 (inactive)
14,ANKRD29 (UniProt Q8N6D5),-0.126 (inactive)
15,AGPAT5 (UniProt Q9NUQ2),0.119 (inactive)
16,ASH2L (UniProt Q9UBL3),-0.011 (inactive)
17,AGPAT1 (UniProt Q99943),0.074 (inactive)

# Compound: CS(=O)(=O)N1CCN(Cc2cc3nc(-c4cccc5[nH]ncc45)nc(N4CCOCC4)c3s2)CC1 [pictilisib]
# Assay: as above
# Method in brief: as §1
row,Target,log2 fold change
1,BLVRB (UniProt P30043),0.037 (inactive)
2,ARL3 (UniProt P36405),0.031 (inactive)
3,AGRN (UniProt O00468),0.055 (inactive)
4,AARS2 (UniProt Q5JTZ9),0.06 (inactive)
5,AP2A2 isoform 2 (UniProt O94973),-0.002 (inactive)
6,ATOX1 (UniProt O00244),-0.015 (inactive)
7,ATP6V0A1 isoform 3 (UniProt Q93050),-0.284 (inactive)
8,ALG3 (UniProt Q92685),0.006 (inactive)
9,APOH (UniProt P02749),-0.537 (inactive)
10,ATP12A isoform 2 (UniProt P54707),0.1 (inactive)
11,AGPS (UniProt O00116),-0.003 (inactive)
12,ATP1A1 (UniProt P05023),-0.023 (inactive)
13,BZW2 (UniProt Q9Y6E2),-0.034 (inactive)
14,ACIN1 (UniProt Q9UKV3),0.03 (inactive)
15,BMP2K (UniProt Q9NSY1),0.102 (inactive)
16,AIFM2 (UniProt Q9BRQ8),0.121 (inactive)
17,ATP1B3 (UniProt P54709),-0.012 (inactive)
18,BECN1 (UniProt Q14457),0.086 (inactive)

row,Target,log2 fold change
1,ATP6V1H (UniProt Q9UI12),-0.063 (inactive)
2,ATAD3B (UniProt Q5T9A4),-0.161 (inactive)
3,ADRM1 (UniProt Q16186),-0.013 (inactive)
4,BRD3 (UniProt Q15059),0.081 (inactive)
5,ASNS (UniProt P08243),0.019 (inactive)
6,AGPAT3 isoform 3 (UniProt Q9NRZ7),-0.013 (inactive)
7,BUB1B isoform 3 (UniProt O60566),0.065 (inactive)
8,ARMC8 (UniProt Q8IUR7),0.005 (inactive)
9,BCAP29 isoform 2 (UniProt Q9UHQ4),-0.027 (inactive)
10,ATG4B isoform 2 (UniProt Q9Y4P1),-0.311 (inactive)
11,BST2 (UniProt Q10589),0.036 (inactive)
12,AKAP8 (UniProt O43823),0.101 (inactive)
13,BZW1 isoform 3 (UniProt Q7L1Q6),-0.071 (inactive)
14,ANKRD29 (UniProt Q8N6D5),0.177 (inactive)
15,AGPAT5 (UniProt Q9NUQ2),0.062 (inactive)
16,ASH2L (UniProt Q9UBL3),0.039 (inactive)
17,AGPAT1 (UniProt Q99943),0.017 (inactive)
